Screens deposited in PubChem by National Center for Advancing Translational Sciences (NCATS).
Only some compounds are listed: those with a hit (about 1.7% of all), similar ones and a draw of the others.
KCNH2 3.1 block: blocks the human KCNH2 3.1 channel isoform; 0.95% of 340,000 active; activity change, % (tested at about 1.8 µM); U2OS KCNH2 3.1, thallium flux FluxOr; hits give low values;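 active = maximum activity change below -70%; inconclusive = maximum activity change from -70% to -50%; inactive = maximum activity change above -50%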;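 also: thallium influx rate constant from kinetic fluorescence after stimulation buffer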
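FluxOr-based Tl+ influx in U2OS cells transduced with KCNH2 3.1 virus; rate constants normalized to DMSO controls.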
RXFP1 antagonist: RXFP1 (human) relaxin receptor antagonism. Q9HBX9. HEK293-RXFP1, relaxin-stimulated cAMP HTRF, 30 min; hits give low values. activity change, negative = inhibition, % at 57.5 µM. 0.59% of 350,000 active. AID 1259400;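 active = activity change of -60% or lower, but not beyond a set lower limit; inconclusive = change between -60% and -40%, or beyond the set limit; inactive = change above -40%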
pAkt inh: blocks phosphorylation of Akt | AID 651550 | 0.32% of 360,000 active | Neuro2A IGF-stimulated pAkt S473 HTRF, 20 min; hits give low values | activity change, % for hits at 50 µM; in the data active = activity change below about -80%; inconclusive = mostly about -51% to -80%
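Neuro2A cells (4,500/well, DMEM with 0.5% FBS) were treated with compound at a single 50 µM final concentration, stimulated with 6 nM IGF for 20 min at 37 °C, and lysed. Phospho-Akt Ser473 was read by HTRF as 665/615 ratio ×10^4.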
RXFP1 agonist: agonists of human relaxin receptor RXFP1; HEK293T-RXFP1 cAMP TR-FRET, 30 min; response scale: percent of porcine relaxin response, buffer zero; Potency, µM (doses to about 57.5 µM), for the others: at the highest dose activation, usual class: activators; AID 2676; Q9HBX9; 0.3% of 370,000 active; active = well fitted activation curve with a large enough effect; inconclusive = small, poorly fitted or top-dose-only effect; also: potency is read from the fitted curve at half-maximal effect; nearly all actives have a fitted effect of over 60% in size
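Agonist response is measured as cAMP accumulation in an RXFP1-transfected HEK293T line under PDE4 inhibition. Values are scaled between buffer-only and 29 nM porcine relaxin, and EC50s come from standard Hill equation fits.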
KCNH2 WT inh: inhibitors of human wildtype KCNH2 potassium channel. Q12809. U2OS, BacMam KCNH2, thallium flux FluxOr; hits give low values. activity change, % at 1.84 µM. 0.37% of 340,000 active;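 active = maximum activity change below -70%; inconclusive = maximum activity change between -70% and -50%; inactive = maximum activity change above -50%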
Target sequence (Q12809 whole entry, looked up): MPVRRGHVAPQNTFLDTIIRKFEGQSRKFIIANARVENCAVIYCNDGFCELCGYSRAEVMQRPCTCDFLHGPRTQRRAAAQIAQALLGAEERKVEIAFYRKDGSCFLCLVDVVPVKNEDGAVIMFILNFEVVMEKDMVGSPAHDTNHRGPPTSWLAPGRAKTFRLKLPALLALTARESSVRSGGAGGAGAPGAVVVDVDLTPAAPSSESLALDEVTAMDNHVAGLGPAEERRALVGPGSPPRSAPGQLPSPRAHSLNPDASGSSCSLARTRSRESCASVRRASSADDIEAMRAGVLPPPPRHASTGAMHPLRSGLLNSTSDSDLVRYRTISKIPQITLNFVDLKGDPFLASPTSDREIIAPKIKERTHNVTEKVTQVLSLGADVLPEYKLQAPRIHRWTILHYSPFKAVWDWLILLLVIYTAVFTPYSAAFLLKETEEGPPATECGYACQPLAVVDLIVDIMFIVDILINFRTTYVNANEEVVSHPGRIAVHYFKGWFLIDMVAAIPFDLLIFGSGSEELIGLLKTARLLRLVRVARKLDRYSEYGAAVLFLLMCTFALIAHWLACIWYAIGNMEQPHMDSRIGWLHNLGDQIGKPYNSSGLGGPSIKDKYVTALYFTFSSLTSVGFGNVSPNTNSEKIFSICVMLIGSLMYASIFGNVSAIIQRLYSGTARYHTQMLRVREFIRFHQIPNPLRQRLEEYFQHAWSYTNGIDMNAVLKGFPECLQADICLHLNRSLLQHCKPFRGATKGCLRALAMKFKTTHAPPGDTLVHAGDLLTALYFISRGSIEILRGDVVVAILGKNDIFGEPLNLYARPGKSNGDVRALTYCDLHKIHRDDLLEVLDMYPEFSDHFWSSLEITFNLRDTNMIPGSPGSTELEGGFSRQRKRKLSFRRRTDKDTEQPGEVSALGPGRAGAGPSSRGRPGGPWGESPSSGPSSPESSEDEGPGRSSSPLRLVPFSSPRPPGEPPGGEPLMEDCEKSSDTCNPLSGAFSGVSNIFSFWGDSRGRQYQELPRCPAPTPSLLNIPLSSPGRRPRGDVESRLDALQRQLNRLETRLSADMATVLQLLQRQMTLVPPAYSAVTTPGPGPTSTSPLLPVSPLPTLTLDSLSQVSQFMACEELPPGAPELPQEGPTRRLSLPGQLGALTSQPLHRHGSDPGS
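U2OS cells were transduced with wild-type KCNH2 virus (2.03 x 10^8 / mL) for 4 h at room temperature, then cultured overnight at 37 C. Thallium flux was read with FluxOr dye. Rate constants were normalized to DMSO controls.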
Numbers without * were called inactive; i = inactive; ? = inconclusive; · = not tested or not shown. % is scaled to controls: 0 for no effect and ±100 for the full control effect.

SMILES | KCNH2 3.1 block | RXFP1 antagonist | pAkt inh | RXFP1 agonist | KCNH2 WT inh
FC(F)Oc1ccc(NC(=S)NCc2nc3ccccc3[nH]2)cc1 | -85* | -19 | i | 1% | 26
CCOc1ccc(NS(=O)(=O)c2cnc(Cl)c(Cl)c2)cc1 | 7 | -9 | i | 1% | 35
COC(=O)c1cc(=O)nc2sc3cc(OC)ccc3n12 | -11 | 9 | -114%* | 5% | 2
CN1CCC(=O)N([C@H](CSc2ccccc2)c2ccccc2)CC1 | -124* | · | i | -1% | 13
Cc1nnc(N2CCCC(C(=O)Nc3cc(F)ccc3F)C2)c2nn(-c3ccccc3)c(C)c12 (stereo not drawn) | -29 | -8 | i | 1% | -3
c1ccc(-c2nnnn2-c2ccccc2)cc1 | 4 | 3 | i | 1% | 1
CCN(Cc1ccccc1)C(=O)CN1C(=O)NC(CC)(c2ccc(F)cc2)C1=O (stereo not drawn) | -3 | -8 | i | -1% | -83*
Cc1cc(C)cc(N(CC(=O)Nc2cc(C)ccc2C)S(=O)(=O)c2c(C)[nH]c(=O)[nH]c2=O)c1 | 4 | -8 | i | -2% | 4
Cn1ncc(Br)c1C(=O)Nc1c(F)c(F)cc(F)c1F | 0 | -5 | i | 2% | 21
CC[C@]12c3[nH]c4cc(-c5ccco5)ccc4c3CCN1C(=O)[C@@H](CC(=O)NCCCOC)C[C@@H]2C(=O)N1CCN(C(=O)c2ccco2)CC1 | 3 | · | i | · | 8
COc1cc(/C=C2\C(=N)N3N=C(S(C)(=O)=O)SC3=NC2=O)cc(OC)c1OCCOc1ccccc1C | -9 | -6 | i | 1% | 4
CC(=O)c1ccc(Nc2c3c(nc4ccccc24)CCCC3)cc1 | -10 | -18 | i | 0% | -77*
COc1ccc2nc(SCC(=O)N3CCCCC3)c(C#N)cc2c1 | 2 | 2 | i | -1% | -12
COCCN1C(=O)c2ccc(C(=O)Nc3nccs3)cc2C1=O | 5 | 7 | i | 0% | -20
CC(C)COc1ccc(C(=O)NC(Cc2c[nH]c3ccccc23)C(=O)NN)cc1 (stereo not drawn) | -20 | 4 | i | 1% | -7
S=c1[nH]nc(Cc2ccccc2)n1Cc1ccco1 | 17 | -4 | i | 0% | 6
CCCCCC1CCC(c2n[nH]c(=S)n2C)CC1 (stereo not drawn) | -20 | -64* | i | -3% | -24
COc1ccc(/C=N/NC(=O)c2ccc(F)cc2)cc1CN1CCc2cc(OC)c(OC)cc2C1C (stereo not drawn) | -88* | 19 | i | 0% | -91*
CN1C(=O)C(=O)/C(=C(/O)c2ccc(Br)cc2)C1c1ccccc1F (stereo not drawn) | 4 | 1 | i | 8% | 15
O=C1c2ccccc2C(=O)c2cc(NC(=O)C3CC3)ccc21 | 3 | 0 | i | 5% | -9
C[C@H](Cc1ccccc1)Nc1ncnc2c1ncn2[C@@H]1O[C@H](CO)[C@@H](O)[C@H]1O | 18 | · | i | 11µM* | -12
O=C1C2C(c3ccccc3)C=CC(c3ccccc3)C2C(=O)N1CCCO (stereo not drawn) | 7 | -8 | -102%* | -1% | 3
Cc1ccc(NC(=O)c2cc3ccccc3o2)cc1S(=O)(=O)N(C)C | -14 | -9 | i | -2% | -23
COc1ccccc1N(C(C)=O)C1=C(Cl)C(=O)c2ccccc2C1=O | -15 | -87* | i | · | 7
Cc1cccc(C(=O)NCCN2CCCC2)c1 | -7 | -11 | i | -2% | 6
SMILES | KCNH2 3.1 block | RXFP1 antagonist | pAkt inh | RXFP1 agonist | KCNH2 WT inh
NS(=O)(=O)c1ccc(CNC(=O)c2cc(-c3cccnc3)nc3ccccc23)cc1 | -159* | -2 | i | 0% | 0
Cc1cc(C)n(C(=O)CCC2COc3ccccc3O2)n1 (stereo not drawn) | 4 | -5 | i | 1% | -9
Nc1ncnc2c1ncn2[C@@H]1O[C@H](COP(=O)(O)O)[C@@H](O)[C@H]1O | 0 | 16 | i | ? | -5
Cc1[nH]c(=S)[nH]c(=O)c1CCOc1ccccc1 | · | -81* | i | -1% | 24
O=C(CSc1nc(-c2ccccc2)nc2ccccc12)Nc1cccc(C(=O)O)c1 | 19 | 13 | i | ? | 0
COc1ccc(N(C)C(=O)C2CCCN2S(=O)(=O)c2cccc3nsnc23)c(OC)c1 (stereo not drawn) | -7 | -4 | i | 0% | -208*
COc1ccc([C@H]2CC(=O)C=C(c3cc(F)ccc3F)C2)cc1OC | 2 | · | i | 0% | -9
CCC(=O)c1ccccc1OCCCN1CCC(Cc2ccccc2)CC1 | -100* | -19 | i | -1% | -131*
COc1cc(C)ccc1OCCCCNCc1ccccc1 | 46 | -2 | i | 0% | 18
COc1ccc(-c2ccnc(SCC(=O)c3ccc(OC)c(OC)c3)n2)cc1 | -106* | · | i | -1% | -12
CSc1cc(C)nc(N(C)C(C)=O)n1 | -26 | 3 | i | 0% | -8
O=C(COC(=O)c1nn(-c2ccccc2)c(=O)c2ccccc12)NC1CCS(=O)(=O)C1 (stereo not drawn) | 1 | -8 | i | 23% | -2
CCC(C)NC(=O)c1ccc(-n2c(=S)[nH]c3ccccc3c2=O)cc1 (stereo not drawn) | -5 | -105* | i | 4% | -6
COc1ccc(N/C=C\C(=O)c2ccc(C)cc2)cc1OC | -141* | -5 | i | 0% | -22
COc1ccc(-c2cc(C(F)(F)F)nc(S(C)(=O)=O)n2)cc1 | 1 | -20 | -98%* | 6% | -4
CCCCCCCCCn1c2c(c(=N)c3c1CCC3)CCCC2 | ? | -81* | i | -1% | ?
O=C(NCCc1ccccc1F)c1cc(COc2ccc(F)cc2F)on1 | ? | 1 | i | · | 3
CN(C(=O)COC(=O)/C=C/c1cccs1)C1CCCCC1 | -4 | -88* | i | · | 2
Cc1ccc(C2=CC(C)(c3ccc(C)cc3)Nc3nc(C(F)(F)F)nn32)cc1 (stereo not drawn) | 20 | -67* | i | 0% | -4
CN(C)S(=O)(=O)c1ccc(C(=O)OCC(=O)Nc2cccnc2Cl)cc1 | -7 | 20 | i | 14µM* | -7
Cc1ccc(C(=O)NC(=S)N2CC(C)OC(C)C2)cc1[N+](=O)[O-] (stereo not drawn) | -91* | 9 | i | 3% | 2
Cc1c(C=O)c2ccccc2n1CC(=O)NCc1ccc2c(c1)OCO2 | -390* | -34 | i | 0% | -3
COc1ccc(CC2(CO)CCN(CC3=Cc4cc(Cl)ccc4OC3)CC2)cc1 | -74* | ? | i | 1% | -41
COC(=O)c1ccc(-c2ccc(C(c3c(C)[nH][nH]c3=O)c3c(C)[nH][nH]c3=O)o2)cc1 | 14 | -87* | i | -1% | -9
Cc1ccc(S(=O)(=O)Nc2cccc(C(=O)NCC3(N4CCCCC4)CCCCC3)c2)cc1F | -78* | -2 | i | 0% | 4
